# Results taken from the supplement of paper PMC8728848.
# The full list was thinned out, with the strongest signals kept by preference.
# Columns and labels:
# Assay in all cases: glycan array binding signal (z-score within array); higher = stronger binding
# Details in all cases: glycan notation: IUPAC condensed, linker removed
# [1] = target: Fuc(a1-2)Gal(b1-3)GalNAc(b1-3)Gal(a1-4)Gal(b1-4)Glc
# Method in brief: (§1)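 The Consortium for Functional Glycomics database supplied 3228 glycan arrays, of which those lacking an available protein sequence were dropped. The binding signal, a within-array Z-score, was averaged across arrays of the same protein sequence and across linkers. Negative scores can be read as non-binding.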
# [2] = target: Fuc(a1-2)Gal(b1-3)GlcNAc6S
# Method in brief: as §1
# [3] = target: Fuc(a1-2)Gal(b1-3)[Fuc(a1-4)]GlcNAc
# Method in brief: as §1
# [4] = target: Fuc(a1-2)Gal(b1-3)[Fuc(a1-4)]GlcNAc(b1-3)[Gal(b1-4)GlcNAc(b1-6)]Gal(b1-4)Glc
# Method in brief: as §1
# [5] = target: Fuc(a1-2)Gal(b1-4)GlcNAc(b1-2)Man(a1-3)[Fuc(a1-2)Gal(b1-4)GlcNAc(b1-2)Man(a1-6)]Man(b1-4)GlcNAc(b1-4)GlcNAc
# Method in brief: as §1
# [6] = target: Fuc(a1-2)Gal(b1-4)[Fuc(a1-3)]GlcNAc(b1-3)GalNAc
# Method in brief: as §1
# [7] = target: Fuc(a1-2)Gal3S(b1-4)GlcNAc
# Method in brief: as §1
# [8] = target: Fuc(a1-2)[Gal(a1-3)]Gal(b1-3)GalNAc(b1-3)Gal(a1-4)Gal(b1-4)Glc
# Method in brief: as §1
# [9] = target: Fuc(a1-2)[Gal(a1-3)]Gal(b1-4)GlcNAc(b1-2)Man(a1-3)[Fuc(a1-2)[Gal(a1-3)]Gal(b1-4)GlcNAc(b1-2)Man(a1-6)]Man(b1-4)GlcNAc(b1-4)GlcNAc
# Method in brief: as §1
# [10] = target: Fuc(a1-2)[GalNAc(a1-3)]Gal(b1-4)GlcNAc(b1-2)Man(a1-3)[Fuc(a1-2)[GalNAc(a1-3)]Gal(b1-4)GlcNAc(b1-2)Man(a1-6)]Man(b1-4)GlcNAc(b1-4)GlcNAc
# Method in brief: as §1
# [11] = target: Fuc(a1-3)[Gal(b1-4)]GlcNAc(b1-6)GalNAc
# Method in brief: as §1
# [12] = target: Gal(a1-3)Gal(b1-4)GlcNAc(b1-2)Man(a1-3)[Gal(a1-3)Gal(b1-4)GlcNAc(b1-2)Man(a1-6)]Man(b1-4)GlcNAc(b1-4)GlcNAc
# Method in brief: as §1
# [13] = target: Gal(a1-3)[Gal(a1-4)]Gal(b1-4)GlcNAc
# Method in brief: as §1
# [14] = target: Gal(a1-4)Gal(b1-3)GlcNAc(b1-2)Man(a1-3)[Gal(a1-4)Gal(b1-3)GlcNAc(b1-2)Man(a1-6)]Man(b1-4)GlcNAc(b1-4)GlcNAc
# Method in brief: as §1
# Gal(b1-4)Gal = target: Gal(b1-4)Gal
# Method in brief: as §1
# [15] = target: Gal(b1-4)GlcNAc(b1-2)[Gal(b1-4)GlcNAc(b1-4)]Man(a1-3)[GlcNAc(b1-4)][Gal(b1-4)GlcNAc(b1-2)Man(a1-6)]Man(b1-4)GlcNAc(b1-4)GlcNAc
# Method in brief: as §1
# [16] = target: Gal(b1-4)GlcNAc(b1-3)Gal(b1-3)GalNAc
# Method in brief: as §1
# [17] = target: Gal(b1-4)GlcNAc(b1-3)Gal(b1-4)Glc
# Method in brief: as §1
# [18] = target: Gal(b1-4)GlcNAc(b1-3)Gal(b1-4)GlcNAc(b1-2)Man(a1-3)[Gal(b1-4)GlcNAc(b1-3)Gal(b1-4)GlcNAc(b1-2)Man(a1-6)]Man(b1-4)GlcNAc(b1-4)[Fuc(a1-6)]GlcNAc
# Method in brief: as §1
# [19] = target: Gal(b1-4)GlcNAc(b1-3)Gal(b1-4)GlcNAc(b1-3)Gal(b1-4)GlcNAc(b1-2)Man(a1-3)[Gal(b1-4)GlcNAc(b1-3)Gal(b1-4)GlcNAc(b1-3)Gal(b1-4)GlcNAc(b1-2)Man(a1-6)]Man(b1-4)GlcNAc(b1-4)GlcNAc
# Method in brief: as §1
# [20] = target: Gal(b1-4)GlcNAc(b1-3)Gal(b1-4)GlcNAc(b1-3)Gal(b1-4)GlcNAc(b1-3)Gal(b1-4)GlcNAc(b1-3)Gal(b1-4)GlcNAc(b1-2)[Gal(b1-4)GlcNAc(b1-3)Gal(b1-4)GlcNAc(b1-3)Gal(b1-4)GlcNAc(b1-3)Gal(b1-4)GlcNAc(b1-3)Gal(b1-4)GlcNAc(b1-6)]Man(a1-6)[Gal(b1-4)GlcNAc(b1-3)Gal(b1-4)GlcNAc(b1-3)Gal(b1-4)GlcNAc(b1-3)Gal(b1-4)GlcNAc(b1-3)Gal(b1-4)GlcNAc(b1-2)Man(a1-3)]Man(b1-4)GlcNAc(b1-4)[Fuc(a1-6)]GlcNAc
# Method in brief: as §1
# [21] = target: Gal(b1-4)GlcNAc(b1-3)GalNAc
# Method in brief: as §1
# [22] = target: Gal(b1-4)GlcNAc(b1-6)[Gal(b1-3)]GalNAc
# Method in brief: as §1
# Gal4S6S(b1-4)GlcNAc = target: Gal4S6S(b1-4)GlcNAc
# Method in brief: as §1
# GalNAc(a1-3)Gal = target: GalNAc(a1-3)Gal
# Method in brief: as §1
# GlcNAc(b1-3)Fuc = target: GlcNAc(b1-3)Fuc
# Method in brief: as §1
# [23] = target: GlcNAc(b1-3)Gal(b1-4)GlcNAc(b1-3)Gal(b1-4)GlcNAc
# Method in brief: as §1
# [24] = target: GlcNAc(b1-3)[GlcNAc(b1-4)][GlcNAc(b1-6)]GlcNAc
# Method in brief: as §1
# [25] = target: GlcNAc(b1-4)Gal(b1-4)GlcNAc
# Method in brief: as §1
# GlcNAc(b1-4)GlcNAc = target: GlcNAc(b1-4)GlcNAc
# Method in brief: as §1
# [26] = target: GlcNAc(b1-4)GlcNAc(b1-4)GlcNAc
# Method in brief: as §1
# Kdn(a2-3)Gal(b1-4)GlcNAc = target: Kdn(a2-3)Gal(b1-4)GlcNAc
# Method in brief: as §1
# [27] = target: Man(a1-3)[Man(a1-6)]Man(b1-4)GlcNAc(b1-4)GlcNAc
# Method in brief: as §1
# MurNAc(b1-4)GlcNAc = target: MurNAc(b1-4)GlcNAc
# Method in brief: as §1
# [28] = target: Neu5Ac(a2-3)Gal(b1-3)GalNAc
# Method in brief: as §1
# [29] = target: Neu5Ac(a2-3)Gal(b1-3)GlcNAc(b1-2)Man
# Method in brief: as §1
# [30] = target: Neu5Ac(a2-3)Gal(b1-3)GlcNAc(b1-2)Man(a1-3)[GlcNAc(b1-4)][Neu5Ac(a2-3)Gal(b1-3)GlcNAc(b1-2)Man(a1-6)]Man(b1-4)GlcNAc(b1-4)GlcNAc
# Method in brief: as §1
# [31] = target: Neu5Ac(a2-3)Gal(b1-3)[Fuc(a1-4)]GlcNAc
# Method in brief: as §1
# [32] = target: Neu5Ac(a2-3)Gal(b1-3)[Fuc(a1-4)]GlcNAc(b1-3)Gal(b1-4)[Fuc(a1-3)]GlcNAc
# Method in brief: as §1
# [33] = target: Neu5Ac(a2-3)Gal(b1-3)[GlcNAc(b1-6)]GalNAc
# Method in brief: as §1
# [34] = target: Neu5Ac(a2-3)Gal(b1-4)GlcNAc(b1-2)Man
# Method in brief: as §1
# [35] = target: Neu5Ac(a2-3)Gal(b1-4)GlcNAc(b1-3)Gal
# Method in brief: as §1
# [36] = target: Neu5Ac(a2-3)Gal(b1-4)GlcNAc(b1-3)Gal(b1-4)GlcNAc
# Method in brief: as §1
# [37] = target: Neu5Ac(a2-3)Gal(b1-4)[Fuc(a1-3)]GlcNAc(b1-6)[Gal(b1-3)]GalNAc
# Method in brief: as §1
# [38] = target: Neu5Ac(a2-6)Gal(b1-4)GlcNAc(b1-2)Man(a1-3)[Gal(b1-4)GlcNAc(b1-2)Man(a1-6)]Man(b1-4)GlcNAc(b1-4)GlcNAc
# Method in brief: as §1
# [39] = target: Neu5Ac(a2-6)Gal(b1-4)GlcNAc(b1-2)Man(a1-3)[GlcNAc(b1-2)Man(a1-6)]Man(b1-4)GlcNAc(b1-4)GlcNAc
# Method in brief: as §1
# [40] = target: Neu5Ac(a2-6)Gal(b1-4)GlcNAc(b1-2)Man(a1-3)[Neu5Ac(a2-6)Gal(b1-4)GlcNAc(b1-2)Man(a1-6)]Man(b1-4)GlcNAc(b1-4)GlcNAc
# Method in brief: as §1
# [41] = target: Neu5Ac(a2-6)Gal(b1-4)GlcNAc(b1-3)Gal(b1-4)GlcNAc(b1-2)Man(a1-3)[Neu5Ac(a2-6)Gal(b1-4)GlcNAc(b1-3)Gal(b1-4)GlcNAc(b1-2)Man(a1-6)]GalNAc
# Method in brief: as §1
# [42] = target: Neu5Ac(b2-6)Gal(b1-4)GlcNAc
# Method in brief: as §1
# [43] = target: Neu5Gc(a2-6)Gal(b1-4)GlcNAc
# Method in brief: as §1
# [44] = target: Neu5Gc(a2-8)Neu5Gc(a2-3)Gal(b1-4)GlcNAc
# Method in brief: as §1
binder,measurement,setting,value
LecRKVI.2 (protein) RTTTNFAFRGFNGNQSKIRIEGAAMIKPDGLLRLTDRKSNVTGTAFYHKPVRLLNRNSTNVTIRSFSTSFVFVIIPSSSSNKGFGFTFTLSPTPYRLNAGSAQYLGVFNKENNGDPRNHVFAVEFDTVQGSRDDNTDRIGNDIGLNYNSRTSDLQEPVVYYNNDDHNKKEDFQLESGNPIQALLEYDGATQMLNVTVYPARLGFKPTKPLISQHVPKLLEIVQEEMYVGFTASTGKGQSSAHYVMGWSFSSGGERPIADVLILSELPPPPPNKAKKEGLNS,glycan array binding signal (z-score),[1],-0.133
same,glycan array binding signal (z-score),[2],-0.436
same,glycan array binding signal (z-score),[3],-0.312
same,glycan array binding signal (z-score),[4],-0.205
same,glycan array binding signal (z-score),[5],3.27
same,glycan array binding signal (z-score),[6],4.76
same,glycan array binding signal (z-score),[7],-0.468
same,glycan array binding signal (z-score),[8],-0.403
same,glycan array binding signal (z-score),[9],0.276
same,glycan array binding signal (z-score),[10],4.57
same,glycan array binding signal (z-score),[11],3.86
same,glycan array binding signal (z-score),[12],3.09
same,glycan array binding signal (z-score),[13],-0.211
same,glycan array binding signal (z-score),[14],5.85
same,glycan array binding signal (z-score),Gal(b1-4)Gal,-0.396
same,glycan array binding signal (z-score),[15],-0.319
same,glycan array binding signal (z-score),[16],-0.047
same,glycan array binding signal (z-score),[17],-0.296
same,glycan array binding signal (z-score),[18],3.44
same,glycan array binding signal (z-score),[19],6.91
same,glycan array binding signal (z-score),[20],0.566
same,glycan array binding signal (z-score),[21],-0.373
same,glycan array binding signal (z-score),[22],1.83
same,glycan array binding signal (z-score),Gal4S6S(b1-4)GlcNAc,-0.352
same,glycan array binding signal (z-score),GalNAc(a1-3)Gal,3.89
same,glycan array binding signal (z-score),GlcNAc(b1-3)Fuc,-0.233
same,glycan array binding signal (z-score),[23],-0.415
same,glycan array binding signal (z-score),[24],-0.429
same,glycan array binding signal (z-score),[25],-0.256
same,glycan array binding signal (z-score),GlcNAc(b1-4)GlcNAc,-0.232
same,glycan array binding signal (z-score),[26],-0.408
same,glycan array binding signal (z-score),Kdn(a2-3)Gal(b1-4)GlcNAc,-0.49
same,glycan array binding signal (z-score),[27],-0.376
same,glycan array binding signal (z-score),MurNAc(b1-4)GlcNAc,-0.279
same,glycan array binding signal (z-score),[28],-0.423
same,glycan array binding signal (z-score),[29],-0.335
same,glycan array binding signal (z-score),[30],-0.407
same,glycan array binding signal (z-score),[31],-0.318
same,glycan array binding signal (z-score),[32],-0.388
same,glycan array binding signal (z-score),[33],-0.402
same,glycan array binding signal (z-score),[34],-0.25
same,glycan array binding signal (z-score),[35],-0.323
same,glycan array binding signal (z-score),[36],-0.162
same,glycan array binding signal (z-score),[37],3.09
same,glycan array binding signal (z-score),[38],0.37
same,glycan array binding signal (z-score),[39],-0.274
same,glycan array binding signal (z-score),[40],0.07
same,glycan array binding signal (z-score),[41],3.81
same,glycan array binding signal (z-score),[42],-0.393
same,glycan array binding signal (z-score),[43],-0.356
same,glycan array binding signal (z-score),[44],-0.395
